From PubChem
TGFb inhibitor = blocks TGF-b signaling; 1.2% of 410,000 active; HepG2 CAGA-GFP TGF-b/SMAD3 reporter, GFP fluorescence, 18 h; TGF-beta stimulated, 500 pg/mL final; Potency, µM (series often up to 46.1 µM), actives largely listed as inhibitors; AID 588855; also: nearly all actives have a fitted effect of over 65% in size
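TGF-beta reporter screen: HEPG2 CAGA-GFP, 1% FBS, 500 pg/mL TGF-beta final, 18 h; per-cell GFP summed per well; curves fitted and categorized by class.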
HepG2 viability = HepG2 cytotoxicity, counter-screen for TGF-b inhibitors | 0.76% of 410,000 active | Potency, µM (highest dose often 46.1 µM), actives largely listed as cytotoxic | AID 588856 | HepG2 CAGA-GFP viability, ATP luminescence, 18 h
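CellTiter-Glo luminescence gave cytotoxicity after 18 hours at 37 degrees C. The cells were HepG2 CAGA-GFP in 1% FBS DMEM, stimulated with 500 pg/mL TGF-beta after compound addition. %Activity was normalised to no-cell wells (complete cell-killing) and DMSO (no toxicity), and curves were fitted and classified.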
ATXN viability = cell viability loss in ATXN counter-screen; Potency, µM (highest dose often 56.7 µM), most hits filed as cytotoxic; S2 cells (HEK-293 line with an ATXN2-luciferase reporter) viability, CellTiter-Fluor protease fluorescence, 24 h; AID 651635; 0.49% of 400,000 active; also: nearly all actives have a fitted effect of over 40% in size
ATXN2 expr inh = inhibitors of ATXN2 expression; HEK-293 ATXN2-luciferase reporter, luminescence, 24 h; 0.72% of 360,000 active; Potency, µM (series often up to 57 µM), most hits filed as inhibitors; also: nearly all actives have a fitted effect of over 55% in size
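qHTS (up to 57 uM final) was run with 24 h compound exposure of reporter cells at 37 °C. Each well was multiplexed: SteadyGlo luminescence measured ATXN2-luciferase expression after a fluorogenic Gly-Phe-AFC viability readout (25 uM final).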
IL-1B inflam inh = inflammasome signaling inhibition, IL-1 beta readout | THP-1 LPS/ATP IL-1B secretion, AlphaLISA, 16 h; active compounds read low | activity change, % at 57.5 µM | 4.7% of 360,000 active | AID 743279; in the data active = activity change below about -50%; inconclusive = mostly about -30% to -49%
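THP-1 cells pretreated 1 hr with compounds (up to 57.5 uM final), then stimulated with LPS (250 ng/mL final) plus ATP (1.25 mM final); secreted IL-1B measured by AlphaLISA after 16 hr, decreased signal indicating inhibition.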
Large screens that a line does not name were inactive; ! = a repeat was not active. An excerpt weighted towards active compounds, which were near 5.7% of everything screened. Unless noted, calls follow the shape of the dose curve; as a rule, active = well fitted curve in the direction sought with a large enough effect; inconclusive = small, poorly fitted or top-dose-only effect, or another doubt; inactive = no such curve, though single readings can be large; an effect the other way counts as inactive or inconclusive.

Cc1ccc(C(NC(=O)N2CCOCC2)C(Cl)Cl)cc1F (centres undefined)	none
Cc1cc(C)cc(OC(=O)c2snnc2C)c1	none (no result: IL-1B inflam inh)
CCN(CC(=O)Nc1ccc(NC(C)=O)cc1)C(=O)c1ccc(COc2ccccc2)o1	none (no result: ATXN2 expr inh)
Cc1cc(=O)oc2ccc(OCC(=O)N(Cc3ccc(F)cc3)Cc3ccco3)cc12	ATXN viability inconclusive, IL-1B inflam inh -61.7
CC(C)(C)OC(=O)N1C=CCC1CN1C(=O)COCC1=O (centres undefined)	none (no result: ATXN viability, ATXN2 expr inh, IL-1B inflam inh)
CCN(CC(=O)Nc1ccc(NC(C)=O)cc1)C(=O)c1ccc(COc2ccc(C(C)(C)C)cc2)cc1	TGFb inhibitor inconclusive, ATXN viability inconclusive, ATXN2 expr inh inconclusive, IL-1B inflam inh -50.9
Cc1ccc(-c2noc(N=O)c2NO)cc1	TGFb inhibitor inconclusive, ATXN viability inconclusive, ATXN2 expr inh inconclusive, IL-1B inflam inh -95.9
Nc1c(S(=O)(=O)c2cccs2)c2nc3ccccc3nc2n1Cc1ccc2c(c1)OCO2	TGFb inhibitor inconclusive, ATXN viability inconclusive, IL-1B inflam inh -67
COc1cccc(NC(=O)CCc2nc(-c3cc(OC)c(OC)c(OC)c3)no2)c1	ATXN viability inconclusive (no result: IL-1B inflam inh)
C/C(=N\NC1=NCCN1)c1ccccc1	none
COCCNc1oc(/C=C/c2ccc(F)cc2)nc1C#N	none (no result: TGFb inhibitor, ATXN viability, ATXN2 expr inh, IL-1B inflam inh)
Clc1ccc(C2=Nn3c(Cn4nnc5ccccc54)nnc3SC2)cc1	ATXN viability inconclusive, IL-1B inflam inh -53.1
O=S(=O)(NCCc1cn(S(=O)(=O)c2ccccc2)c2ccccc12)c1ccccc1	none (no result: ATXN viability, ATXN2 expr inh, IL-1B inflam inh)
COc1cccc(/C=C2\SC(=S)N(CCCC(=O)N3CCCCC3)C2=O)c1	none
COc1ccc(-c2csc(NC(=O)CN3C(=O)NC4(CCCC4)C3=O)n2)cc1OC	IL-1B inflam inh -61.7
CCc1nc2ccc(C(=O)N3CCN(S(=O)(=O)CC)CC3)cn2c1N(CCC(C)C)CCN(C)C	none
C[C@]12CC[C@H](O)CC1=CC[C@@H]1[C@H]2CC[C@]2(C)C(c3cccnc3)=CC[C@H]12	none (no result: TGFb inhibitor, HepG2 viability, ATXN viability, IL-1B inflam inh)
CCCc1nc2c3ccccc3ccn2c1Cc1cccc(Cl)c1	ATXN viability 35µM
Cc1cc(C)cc(-n2ccn(CC(=O)Nc3ccccc3C(F)(F)F)c(=O)c2=O)c1	none (no result: ATXN viability, ATXN2 expr inh, IL-1B inflam inh)
CC(=O)c1cccc(NC(=O)c2ccc([N+](=O)[O-])o2)c1	TGFb inhibitor inconclusive, ATXN viability inconclusive, IL-1B inflam inh -87
COc1cccc(C2C(C(=O)OC(C)C)=C(C)N=c3s/c(=C\c4ccc(C(=O)O)cc4)c(=O)n32)c1 (centres undefined)	none
CC(C)(C)OC(=O)N(c1cccc2cccnc12)S(=O)(=O)c1ccccc1Br	TGFb inhibitor 4.5µM (no result: ATXN viability, ATXN2 expr inh, IL-1B inflam inh)
CC(=O)OCC(NC(=O)C1CCCN1C(=O)OC(C)(C)C)C1OC(n2ccc(=O)[nH]c2=O)C(OC(C)=O)C1OC(C)=O (centres undefined)	none (no result: ATXN viability, ATXN2 expr inh, IL-1B inflam inh)
CCCN(CCC)C(=O)CC(c1ccccc1)c1cc(Br)ccc1O (centres undefined)	TGFb inhibitor inconclusive, IL-1B inflam inh -90
CN(N)c1nc(-c2ccccc2)nnc1C(F)(F)F	none
CC(C)OCCCN(Cc1ccco1)C(=O)c1cc2c(s1)-c1ccccc1OC2	ATXN viability inconclusive, ATXN2 expr inh inconclusive (no result: IL-1B inflam inh)
Clc1ccc(N2CCN(c3ncnc4c3nc3n4CCCC3)CC2)cc1	none (no result: ATXN viability, ATXN2 expr inh, IL-1B inflam inh)
Cc1cnc(C=NNC(N)=S)c2cccc(N)c12	TGFb inhibitor 10µM, ATXN viability inconclusive, ATXN2 expr inh inconclusive
COC(=O)C1CCCCN1Cc1ccc2c(c1)CN(Cc1cnn(-c3ccccc3)c1)CCO2 (centres undefined)	none (no result: TGFb inhibitor, HepG2 viability, ATXN2 expr inh, IL-1B inflam inh)
Cc1cnn(C(=O)c2cc(-c3ccccc3)nc3ccccc23)c1	TGFb inhibitor inconclusive, HepG2 viability 10µM
O=C(Nc1cccc(S(=O)(=O)N2CCCCC2)c1)c1ccc([N+](=O)[O-])o1	TGFb inhibitor inconclusive, ATXN viability inconclusive, ATXN2 expr inh inconclusive, IL-1B inflam inh -92
S=C(NCCCN(Cc1ccc(Cl)cc1)c1ccc(Br)cn1)NCc1ccc2nc[nH]c2c1	TGFb inhibitor inconclusive (no result: ATXN viability, ATXN2 expr inh, IL-1B inflam inh)
COC(=O)c1ccc2c(=O)n(Cc3ccc(C(=O)NCCCN4CCC(C)CC4)cc3)c(=S)[nH]c2c1	IL-1B inflam inh -106.1
CC(=O)Nc1ccc(-c2ccnc3c2CC(C)(C(=O)Nc2ccc(F)c(Cl)c2)O3)cc1 (centres undefined)	ATXN viability inconclusive, ATXN2 expr inh inconclusive, IL-1B inflam inh -62
